Seven molecules from PubChem BioAssay (NCATS) can be followed below.

SMILES strings stand for the structures. Values joined by “and” are separate entries in the source; they are usually repeats but may differ in a detail not shown here. Identical values can stand only once. Inconclusive results are not listed. Active and inactive are the calls of the source. Unless noted, calls follow the shape of the full dose curve.

For experiment [1], the target named is Glucocorticoid receptor (Homo sapiens) (UniProt P04150). Put plainly: qHTS assay for small molecule agonists of glucocorticoid receptor signaling (AID 588532; active = well fitted curve in the direction sought with a large enough effect in the signal ratio, with a control signal flat; the % refers to the signal ratio;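 also: 100% = dexamethasone at 0.1 µM and 0% = DMSO only wells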). As to conditions: HeLa MMTV-bla, beta-lactamase ratio, agonist, 18 h; activation: stronger effect = higher value, percent of dexamethasone control, DMSO zero. Put shortly: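 Using MMTV-bla HeLa cells in medium with 1% stripped FBS and 25 mM HEPES, compounds were titrated and incubated overnight-length (18 h). Beta-lactamase cleavage of CCF4 was quantified by dual-emission fluorescence.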

For experiment [2], the target named is Peroxisome proliferator-activated receptor delta (Homo sapiens) (UniProt Q03181). As to the kind of experiment: qHTS assay for small molecule agonists of peroxisome proliferator-activated receptor delta signaling (AID 588534).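 Also: 0% = DMSO basal wells and 100% = positive control agonist at 10 µM.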 The procedure, abridged: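 Cell-based beta-lactamase reporter assay run in agonist mode: cells seeded and incubated 5 hrs at 37 C, compounds added and incubated 18 hrs at 37 C. CCF4 dye fluorescence read after 2 hrs at RT; EC50 and efficacy from Hill fits.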

The nature of experiment [3]: qHTS assay for small molecule antagonists of peroxisome proliferator-activated receptor delta signaling (AID 588535).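 Also: cells co-treated with a PPAR-delta agonist as stimulator during compound exposure.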 The following applies: HEK293T PPARd-UAS-bla, beta-lactamase FRET ratio, 18 h; 460 nm channel. The procedure, abridged: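 Cell-based beta-lactamase assay in antagonist mode: 4000 HEK293T PPAR-delta-UAS-bla cells per well, 5 hr preincubation then 18 hr compound incubation at 37 C. IC50 obtained by Hill equation fitting.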
(Quantitative high-throughput screening tests each substance at several concentrations.)

Experiment [4] addresses Vitamin D3 receptor (Homo sapiens) (UniProt P11473). Put plainly: qHTS assay for small molecule antagonists of vitamin D receptor signaling (AID 588541).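 Also: receptor activated by calcitriol during compound treatment; series mostly up to about 77 µM; % is scaled to controls: 0 for no effect and ±100 for the full control effect.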 Put shortly:
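Antagonist-mode beta-lactamase reporter assay: HEK293T VDR-UAS-bla cells were exposed to titrated compound alongside 1-alpha,25-dihydroxyvitamin D3 at 3 nM final for 16 h. Values were normalized to the 50 nM agonist control and DMSO basal, with IC50 and efficacy from Hill equation fits.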

Experiment [5] shares this target. As to the kind of experiment: qHTS assay for small molecule agonists of vitamin D receptor signaling (AID 588543).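 Also: 0% = DMSO basal and 100% = reference agonist control.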 The procedure, abridged: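 qHTS in agonist mode: compound titrations stimulate a VDR-driven β-lactamase reporter in HEK293T cells over 16 h at 37 °C. Response normalized to 50 nM 1α,25-dihydroxyvitamin D3 = 100%, DMSO = 0%; Hill fitting gives EC50 and maximal response.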

Experiment [6] deals with Retinoic acid receptor RXR-alpha (Homo sapiens) (UniProt P19793). Put plainly: qHTS assay for small molecule agonists of retinoid X receptor alpha signaling (AID 588544).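 Also: 0% = DMSO basal wells and 100% = reference agonist.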
For experiment [7], the target named is Thyroid hormone receptor beta (Homo sapiens) (UniProt P10828). Put plainly: qHTS assay for small molecule agonists of thyroid hormone receptor beta signaling (AID 588545). The procedure, abridged: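 Agonist activity was read as beta-lactamase CCF4 fluorescence (405 ex, 460/530 em), scaled between DMSO (0%) and 10 nM T3 (100%), then Hill-fitted for EC50 and efficacy. HEK 293 TR-UAS-bla cells in 2% charcoal/dextran FBS medium were exposed 18 h at 37 C.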

Experiment [8] has the same target. As to the kind of experiment: qHTS assay for small molecule antagonists of thyroid hormone receptor beta signaling (AID 588547; active = well fitted inhibition curve with a large enough effect in the signal ratio, with a control signal flat, not every such curve was filed as active; the % refers to the signal ratio;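 also: cells stimulated with 0.4 nM T3 agonist during compound exposure; series mostly up to about 77 µM; % is scaled to controls: 0 for no effect and ±100 for the full control effect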). The following applies: TR-UAS-bla HEK293, beta-lactamase ratio, antagonist mode, 18 h. The procedure, abridged:
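Inhibition of T3-driven (0.4nM final) beta-lactamase reporter activity was measured over 0.59 nM to 92 uM compound after 18 h at 37 C. The cells were GripTite HEK293 TR-UAS-bla in charcoal/dextran-stripped serum, with CCF4 ratio read-out and IC50 from Hill fits.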

Experiment [9] can be described thus: qHTS assay for small molecule activators of the p53 signaling pathway (AID 651743; active = well fitted activation curve with a large enough effect in the signal ratio, not every such curve was filed as active; the % refers to the signal ratio; also: potency is read from the fitted curve at half-maximal effect; as to activation: series mostly up to about 92 µM; % of control where 0% means no effect). As to conditions: HCT-116 p53RE-bla, beta-lactamase FRET ratio, 16 h; activation: stronger effect = higher value. Put shortly: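 Screen for p53 pathway agonists uses stably transfected p53RE-bla HCT-116 cells, 4,000 per well, treated 16 h at 37 C with compounds in DMSO.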
Experiment [10] can be described thus: qHTS assay for small molecule activators of the nuclear factor-kappa B (NF-kB) signaling pathway (AID 651749; active = well fitted activation curve with a large enough effect in the signal ratio; the % refers to the signal ratio; also: series mostly up to about 77 µM; % of control where 0% means no effect). The following applies: NF-kB-bla ME-180 cells, beta-lactamase FRET ratio, 16 h; activation: stronger effect = higher value. Put shortly:
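Stably transfected ME-180 line; NF-kB response element upstream of beta-lactamase. Treatment: compound or DMSO, 16 hr. Detection: fluorescent FRET substrate.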

The nature of experiment [11]: qHTS assay for environmental chemicals that activate the Aryl hydrocarbon Receptor (AhR) signaling pathway (AID 651777; active = well fitted curve in the direction sought with a large enough effect; an effect the other way counts as inactive or inconclusive; also: % of control where 0% means no effect; nearly all actives have a fitted effect of over 15% in size). The following applies: 1A2-DRE human hepatoma cells, luciferase, 24 h; activation: stronger effect = higher value. Put shortly:
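Luminescence (One-Glo, 30 min, room temperature) reports AhR-driven luciferase in stably transfected human hepatoma cells bearing DRE and CYP1A2 promoter. Cells (1,200/well) were treated with compound for 24 hr at 37 C in qHTS format.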

The target in experiment [12] is Peroxisome proliferator-activated receptor alpha (Homo sapiens) (UniProt Q07869). As to the kind of experiment: qHTS assay for small molecule agonists of the peroxisome proliferator-activated receptor alpha (PPARalpha) signaling pathway (AID 651778; active = well fitted curve in the direction sought with a large enough effect; an effect the other way counts as inactive or inconclusive; also: potency is read from the fitted curve at half-maximal effect; as to max response: % of control where 0% means no effect). As to conditions: PathHunter PPARalpha complementation, chemiluminescence, 6 h; max response: stronger effect = higher value. The procedure, abridged:
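Chemiluminescence from complemented enzyme reported PPARalpha activation in cells after 6 hr of compound treatment at 37 C. The detection reagent was incubated for 60 min at room temperature, and compounds were scored as agonists.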

Experiment [13] in a line: qHTS assay for small molecule agonists of the antioxidant response element (ARE) signaling pathway measured by Nrf2-dependant transcriptional activity (AID 720636; active = well fitted curve in the direction sought with a large enough effect in the repeat runs; an effect the other way counts as inactive or inconclusive; also: % of control where 0% means no effect). The procedure, abridged:
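Nrf2-dependent transcription read as ONE-Glo luciferase signal from ARE-luc HepG2 reporter cells after 16 hr compound treatment at 37 C, 5% CO2, in assay medium with 1% dialyzed FBS.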

Experiment [14] is described as follows: qHTS assay for small molecule agonists of the antioxidant response element (ARE) signaling pathway measured by Nrf2-dependant transcriptional activity - cell viability counter screen (AID 720653; active = well fitted curve in the direction sought with a large enough effect in the repeat runs; an effect the other way counts as inactive or inconclusive; also: % is scaled to controls: 0 for no effect and ±100 for the full control effect). As to conditions: ARE-bla HepG2 viability, CellTiter-Glo ATP luminescence, 16 h; max response: stronger effect = lower value. Put shortly:
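Cytotoxicity counter screen: intracellular ATP quantified by CellTiter-Glo luminescence in the same ARE-bla HepG2 plates, after 16 h compound exposure and a 2 h beta-lactamase substrate step.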

Experiment [15] can be described thus: qHTS assay for cell viability of HEK293 cells (AID 743288; active = well fitted curve in the direction sought with a large enough effect; an effect the other way counts as inactive or inconclusive; also: % is scaled to controls: 0 for no effect and ±100 for the full control effect; nearly all actives have a fitted effect of over 50% in size). The following applies: ATP luminescence (CellTiter-Glo), 18 h; max response: stronger effect = lower value. The procedure, abridged: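 The Tox21 protocol used parental HEK293 cells treated for 18 h at 37 C with compounds delivered by pintool; ATP-coupled luminescence after 30 min at room temperature gave viability.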

Experiment [16] can be described thus: qHTS assay for cell viability of the p53RE-bla HCT-116 cell line (AID 743292; active = well fitted curve in the direction sought with a large enough effect; an effect the other way counts as inactive or inconclusive; also: % is scaled to controls: 0 for no effect and ±100 for the full control effect; nearly all actives have a fitted effect of over 55% in size). Put shortly:
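ATP-based luminescent viability (CellTiter-Glo, 30 min RT) after 16 h compound treatment at 37 C of p53RE-bla HCT-116 cells, seeded at 4,000 cells/well and rested 5 h before dosing.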

Experiment [17] addresses Bile acid receptor (Homo sapiens) (UniProt Q96RI1). As to the kind of experiment: qHTS assay for small molecule antagonists of farnesoid X receptor signaling (AID 588526). Also: % is scaled to controls: 0 for no effect and ±100 for the full control effect. The procedure, abridged:
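Beta-lactamase reporter antagonist mode: HEK293T FXR-UAS-bla cells, titrated compound, CDCA stimulation, 16 h 37 C, CCF4 dye 2 h RT. Data normalized to CDCA 50 uM and DMSO; Hill-fit IC50.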

The target is the same in experiment [18]. As to the kind of experiment: qHTS assay for small molecule agonists of farnesoid X receptor signaling (AID 588527).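 Also: series mostly up to about 77 µM; 0% = vehicle basal and 100% = reference agonist.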 The following applies: HEK293T FXR-UAS-bla, beta-lactamase ratio, 16 h; activation: stronger effect = higher value. Put shortly: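 Quantitative HTS used FXR-UAS-bla HEK293T cells with 16 h compound incubation at 37 C. EC50 values came from concentration-response curves normalized to chenodeoxycholic acid.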

Experiment [19] in a line: qHTS assay for small molecule antagonists of retinoid X receptor alpha signaling (AID 588546; active = well fitted inhibition curve with a large enough effect in the signal ratio, with a control signal flat, not every such curve was filed as active; the % refers to the signal ratio). The following applies: HEK293T RXRa-UAS-bla, beta-lactamase ratio, antagonist mode; measured here: W530 green channel, cytotoxicity proxy. The procedure, abridged:
(§1)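 Beta-lactamase reporter inhibition, read as CCF4 fluorescence ratio (ex 405, em 460/530 nm) after 2 h at RT. HEK293T UAS-bla cells, 2500/well, were stimulated with 9-cis-RA at 500 or 100 nM final alongside test compound for 18 h at 37 C.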

Experiment [20] has as its target Retinoic acid receptor RXR-alpha (Homo sapiens) (UniProt P19793). The experiment is described as above. The following applies: HEK293T RXRa-UAS-bla, beta-lactamase ratio, antagonist mode. The procedure, abridged:
as §1

Chain of Bile acid receptor (Homo sapiens) (Q96RI1 whole entry, looked up): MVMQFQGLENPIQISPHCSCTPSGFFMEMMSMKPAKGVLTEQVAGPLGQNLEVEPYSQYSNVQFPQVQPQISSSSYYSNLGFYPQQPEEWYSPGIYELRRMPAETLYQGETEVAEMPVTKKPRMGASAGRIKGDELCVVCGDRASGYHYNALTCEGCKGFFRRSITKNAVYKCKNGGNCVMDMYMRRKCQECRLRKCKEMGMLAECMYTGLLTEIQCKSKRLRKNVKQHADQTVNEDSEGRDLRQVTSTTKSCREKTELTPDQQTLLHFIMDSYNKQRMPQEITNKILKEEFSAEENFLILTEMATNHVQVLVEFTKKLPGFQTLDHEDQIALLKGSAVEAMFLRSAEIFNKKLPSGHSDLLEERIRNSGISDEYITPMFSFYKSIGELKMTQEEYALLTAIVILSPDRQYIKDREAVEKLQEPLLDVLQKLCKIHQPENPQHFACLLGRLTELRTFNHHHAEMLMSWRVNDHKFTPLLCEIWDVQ
Chain of Peroxisome proliferator-activated receptor alpha (Homo sapiens) (Q07869 whole entry, looked up): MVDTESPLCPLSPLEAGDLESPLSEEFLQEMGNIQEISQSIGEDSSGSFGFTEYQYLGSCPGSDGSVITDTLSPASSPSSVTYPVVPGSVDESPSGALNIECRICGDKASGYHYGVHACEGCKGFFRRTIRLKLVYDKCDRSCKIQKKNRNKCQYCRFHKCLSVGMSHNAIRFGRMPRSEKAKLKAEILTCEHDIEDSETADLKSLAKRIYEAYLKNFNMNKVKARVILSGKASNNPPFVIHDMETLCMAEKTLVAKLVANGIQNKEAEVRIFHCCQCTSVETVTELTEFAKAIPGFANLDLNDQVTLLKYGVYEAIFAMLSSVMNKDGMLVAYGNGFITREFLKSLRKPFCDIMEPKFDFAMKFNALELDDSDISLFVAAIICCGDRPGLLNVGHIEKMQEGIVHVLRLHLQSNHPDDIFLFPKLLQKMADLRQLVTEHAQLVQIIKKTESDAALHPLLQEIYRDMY
Chain of Peroxisome proliferator-activated receptor delta (Homo sapiens) (Q03181 whole entry, looked up): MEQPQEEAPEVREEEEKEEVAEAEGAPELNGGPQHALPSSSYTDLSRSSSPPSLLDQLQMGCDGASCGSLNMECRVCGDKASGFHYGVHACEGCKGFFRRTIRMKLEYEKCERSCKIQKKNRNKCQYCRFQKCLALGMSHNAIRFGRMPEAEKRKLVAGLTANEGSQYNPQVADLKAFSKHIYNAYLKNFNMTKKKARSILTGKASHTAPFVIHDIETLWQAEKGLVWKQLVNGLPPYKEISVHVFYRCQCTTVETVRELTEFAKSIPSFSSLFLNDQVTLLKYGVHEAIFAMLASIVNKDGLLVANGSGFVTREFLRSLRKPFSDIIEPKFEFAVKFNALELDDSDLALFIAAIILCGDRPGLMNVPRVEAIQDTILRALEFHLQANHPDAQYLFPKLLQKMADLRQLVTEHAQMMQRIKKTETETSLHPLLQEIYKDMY
Chain of Glucocorticoid receptor (Homo sapiens) (P04150 whole entry, looked up): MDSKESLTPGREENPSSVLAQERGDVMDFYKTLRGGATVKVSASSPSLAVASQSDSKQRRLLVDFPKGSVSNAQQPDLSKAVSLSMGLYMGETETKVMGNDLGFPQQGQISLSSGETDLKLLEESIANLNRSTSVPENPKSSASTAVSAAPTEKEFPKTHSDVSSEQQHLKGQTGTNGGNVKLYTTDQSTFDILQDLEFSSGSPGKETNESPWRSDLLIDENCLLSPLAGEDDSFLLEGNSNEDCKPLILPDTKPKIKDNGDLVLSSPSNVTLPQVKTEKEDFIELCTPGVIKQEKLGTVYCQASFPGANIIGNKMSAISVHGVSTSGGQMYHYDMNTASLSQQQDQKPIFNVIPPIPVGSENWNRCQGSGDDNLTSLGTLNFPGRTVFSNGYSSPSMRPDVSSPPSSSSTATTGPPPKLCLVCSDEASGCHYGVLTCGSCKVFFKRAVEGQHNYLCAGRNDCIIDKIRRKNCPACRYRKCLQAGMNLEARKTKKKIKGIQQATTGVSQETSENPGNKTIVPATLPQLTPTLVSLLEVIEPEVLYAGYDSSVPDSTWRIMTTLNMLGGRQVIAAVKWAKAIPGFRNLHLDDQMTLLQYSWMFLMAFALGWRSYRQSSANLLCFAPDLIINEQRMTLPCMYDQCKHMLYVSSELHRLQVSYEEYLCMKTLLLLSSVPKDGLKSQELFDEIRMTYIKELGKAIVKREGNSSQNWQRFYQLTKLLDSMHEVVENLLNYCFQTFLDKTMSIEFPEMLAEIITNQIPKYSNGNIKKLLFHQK
Chain of Thyroid hormone receptor beta (Homo sapiens) (P10828 whole entry, looked up): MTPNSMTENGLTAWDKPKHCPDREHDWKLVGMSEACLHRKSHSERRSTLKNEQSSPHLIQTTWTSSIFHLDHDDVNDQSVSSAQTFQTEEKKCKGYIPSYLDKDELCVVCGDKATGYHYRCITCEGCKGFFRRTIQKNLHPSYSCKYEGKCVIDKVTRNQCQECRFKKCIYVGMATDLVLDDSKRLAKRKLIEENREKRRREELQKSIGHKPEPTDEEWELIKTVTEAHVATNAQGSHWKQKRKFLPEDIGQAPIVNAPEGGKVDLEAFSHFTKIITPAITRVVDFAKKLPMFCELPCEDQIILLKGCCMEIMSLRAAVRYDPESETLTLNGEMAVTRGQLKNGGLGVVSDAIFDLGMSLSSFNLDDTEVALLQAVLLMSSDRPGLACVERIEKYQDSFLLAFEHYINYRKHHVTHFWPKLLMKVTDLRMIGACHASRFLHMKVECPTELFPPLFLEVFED
Chain of Retinoic acid receptor RXR-alpha (Homo sapiens) (P19793 whole entry, looked up): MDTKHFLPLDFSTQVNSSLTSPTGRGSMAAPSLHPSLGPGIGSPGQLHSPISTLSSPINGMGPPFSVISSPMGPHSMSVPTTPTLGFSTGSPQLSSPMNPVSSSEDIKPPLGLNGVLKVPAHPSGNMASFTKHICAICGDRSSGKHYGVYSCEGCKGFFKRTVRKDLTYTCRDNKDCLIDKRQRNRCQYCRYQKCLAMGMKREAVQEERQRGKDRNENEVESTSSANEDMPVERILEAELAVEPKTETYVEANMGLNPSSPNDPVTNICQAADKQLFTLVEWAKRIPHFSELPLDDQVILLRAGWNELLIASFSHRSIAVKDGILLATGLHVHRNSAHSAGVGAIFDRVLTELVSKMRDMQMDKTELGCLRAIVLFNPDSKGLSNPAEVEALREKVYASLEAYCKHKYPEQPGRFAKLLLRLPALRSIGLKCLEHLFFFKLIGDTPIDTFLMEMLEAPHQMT
Chain of Vitamin D3 receptor (Homo sapiens) (P11473 whole entry, looked up): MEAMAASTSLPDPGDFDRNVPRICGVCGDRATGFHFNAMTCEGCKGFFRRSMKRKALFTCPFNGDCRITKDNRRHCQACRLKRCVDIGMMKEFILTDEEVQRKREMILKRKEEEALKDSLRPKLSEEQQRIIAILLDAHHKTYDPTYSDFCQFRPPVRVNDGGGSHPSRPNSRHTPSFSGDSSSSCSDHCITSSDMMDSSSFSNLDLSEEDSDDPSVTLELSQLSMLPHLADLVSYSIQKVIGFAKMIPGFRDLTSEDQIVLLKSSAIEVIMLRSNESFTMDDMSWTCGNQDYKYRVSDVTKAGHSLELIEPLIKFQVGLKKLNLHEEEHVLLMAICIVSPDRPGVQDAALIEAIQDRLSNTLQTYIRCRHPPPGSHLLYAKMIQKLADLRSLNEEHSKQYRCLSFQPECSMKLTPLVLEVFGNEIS

Turning to `O=CNC(N1CCN(C(NC=O)C(Cl)(Cl)Cl)CC1)C(Cl)(Cl)Cl` (configuration not stated), the activation was -2.65% (inactive) in experiment [1], -7.11% (inactive) in experiment [9], -2.29% (inactive) in [10] and 0.502% (inactive) in [11]. Further, the call in [2] and in experiment [5] was inactive. Also, the max response in [3] is 26.2%; in experiment [12] it was -1.75% (inactive); in experiment [14], -22.2% (inactive); in experiment [15] it was -20.2% (inactive). Besides, the Potency entry in experiment [4], in [6], in experiment [7], in [13] and in experiment [16] was “inactive” each time. For the same molecule, the activity change % (negative = inhibition) in [8] is -18.1% (inactive).
In the case of `CC1(C)[C@H](C(=O)O[C@H](C#N)c2cccc(Oc3ccccc3)c2)[C@@H]1C=C(Br)Br`, in [2], the outcome was inactive. Further, the max response was 6.87% in experiment [3], -0.333% (inactive) in experiment [12], -10.6% (inactive) in experiment [14] and -19% (inactive) in experiment [15]. The Potency entry in experiment [6], in experiment [7], in experiment [13] and in experiment [16] was “inactive” throughout. Besides, the activation in experiment [9] was 3.18% (inactive); in experiment [11], -1.98% (inactive).
As to `CCOc1cc(C(C)(C)C)ccc1C1COC(c2c(F)cccc2F)=N1` (configuration not stated), the molecule was classed as inactive in experiment [2] and in experiment [5]. Also, the max response in [3] was -21.7%; in experiment [12], 6.72% (inactive); in experiment [14], -8.55% (inactive); in experiment [15], -20% (inactive). Besides, the Potency entry in experiment [7] is “inactive”. Also, the activity change % (negative = inhibition) in [8] was -28.7% (inactive). The results for the activation in experiment [10] and in experiment [11] were 3.07% (inactive) and 6.58% (inactive), respectively.
Turning to `CCOP(=O)(OCC)OC(Cl)C(Cl)(Cl)Cl` (configuration not stated), the Potency entry in experiment [17], in experiment [6], in experiment [7], in experiment [13] and in experiment [16] was “inactive” in each case. Further, the activation is 4.93% (inactive) in experiment [18]; -1.92% (inactive) in [1]; -3.88% (inactive) in experiment [9]; 1.4% (inactive) in [10]; 2.83% (inactive) in experiment [11]. Moreover, the outcome in experiment [2] and in experiment [5] was inactive. In addition, the max response was 51.3% in experiment [3]; -13.7% in experiment [19]; -17.2% (inactive) in experiment [20]; -17.4% (inactive) in experiment [14]; -7.64% (inactive) in [15]. In [8], the activity change % (negative = inhibition) was -2.35% (inactive).
As to `CCCN(CCOc1c(Cl)cc(Cl)cc1Cl)C(=O)n1ccnc1`, the Potency entry in experiment [17], in experiment [7], in [13] and in experiment [16] was “inactive” in each case. Moreover, the activation in experiment [18] is 4.58% (inactive); in experiment [1] it was 3.18% (inactive) and 2.99% (inactive). Further, the result in [2] was inactive. In addition, the max response was 26.8% and 55.9% in experiment [3]; -1.45% (inactive) and -1.52% (inactive) in [12]; -20.2% (inactive) and 3.11% (inactive) in [14]; -28.6% (inactive) and -28.7% (inactive) in [15]. For the same molecule, in [8], the activity change % (negative = inhibition) is 22.9% (inactive).
Consider `CCNS(=O)(=O)C(F)(F)C(F)(F)C(F)(F)C(F)(F)C(F)(F)C(F)(F)C(F)(F)C(F)(F)F`, for which the Potency result in [17], in experiment [4], in experiment [6], in experiment [13] and in [16] was “inactive” each time. Also, the outcome in [2] and in [5] was inactive. Moreover, the max response in experiment [3] is -20.7%; in [19], -8.67%; in experiment [20] it was 6.49% (inactive); in [12] it was 5.8% (inactive); in experiment [14] it was -7.97% (inactive); in [15] it was -20.2% (inactive). Besides, the activity change % (negative = inhibition) in experiment [8] is 23.1% (inactive). For the same molecule, in experiment [11], the activation is 1.24% (inactive).
As to `N#Cc1cc(I)c(O)c(I)c1`, the outcome in experiment [2] and in experiment [5] was inactive. Moreover, the max response is 43.3% in [3]; 0.0011% in [19]; -13.5% (inactive) in [20]; -6.44% (inactive) in [14]; -4.72% (inactive) in experiment [15]. Besides, the Potency entry in experiment [4], in [6], in experiment [7] and in [13] was “inactive” each time. Moreover, the Potency in experiment [9] is 44.7 µM (active); in experiment [12], 15.8 µM (active). The values for the activation in experiment [10] and in experiment [11] were 1.07% (inactive) and -1.69% (inactive), respectively.
